{"source": "PubChem BioAssay AID463173", "about": "(ICCB-Longwood Screening Facility, Harvard Medical School, 2010)", "note": "Out of some 52,000 compounds screened, about 1,700 (3.3%) were called active. No stated cut-off is given here; in the data, active means survival mostly below about 52% (no sharp cut-off); inactive means mostly above about 56%. Shown is part of a subset that was picked to be rich in actives.", "data": [{"tested_on": "Wild type", "assay": "growth inhibition of S. aureus wild type versus tarO mutant, primary screen, teichoic acid synthesis inhibitors, RN4220, OD600 (AID 463173)", "settings": "S. aureus RN4220 wild type/DeltatarO growth, OD600, 18 h, stronger effect = lower value, screened at 18.75 µg/mL (by protocol)", "values": [{"smiles": "CC(C)(C)c1ccc(Cn2c(=N)n(CC(O)c3ccco3)c3ccccc32)cc1", "note": "(centres undefined)", "survival": "53% (active)"}, {"smiles": "Cc1ccc(-n2c(SCc3ccccc3F)nc3[nH]ncc3c2=O)cc1C", "survival": "80% (inactive)"}, {"smiles": "CCc1c(C)nc2nncn2c1NCc1ccccc1", "survival": "86% (inactive)"}, {"smiles": "CC1Cn2cc(C(=O)Nc3cccc(C(F)(F)F)c3)c(=O)c3c(Cl)ccc(c32)O1", "note": "(centres undefined)", "survival": "89% (inactive)"}, {"smiles": "COc1ccc(F)cc1S(=O)(=O)NCC(c1ccco1)S(=O)(=O)c1cccs1", "note": "(centres undefined)", "survival": "81% (inactive)"}, {"smiles": "CCC(=O)Nc1ccc(-c2nc3ncccc3o2)cc1C", "survival": "85% (inactive)"}, {"smiles": "CCc1ccc(-n2nc(C)c3c(C(=O)Nc4cc(OC)cc(OC)c4)cc(C)nc32)cc1", "survival": "66% (inactive)"}, {"smiles": "C#CCSc1nc(-c2ccccc2)cc(-c2ccccc2)c1C#N", "survival": "70% (inactive)"}, {"smiles": "O=C(NCC(c1cccs1)S(=O)(=O)c1cccs1)c1c(F)cccc1F", "note": "(centres undefined)", "survival": "71% (inactive)"}, {"smiles": "Cc1ccc2[nH]c(=O)c3cc(C(=O)N(C)c4ccc(Br)cc4)sc3c2c1", "survival": "81% (inactive)"}, {"smiles": "Cc1cccc(/C=N/NC(=O)c2ccccn2)c1O", "survival": "18% (inactive)"}, {"smiles": "Cc1ccc2cccc(NC(=O)c3cccc4c(Cl)cccc34)c2n1", "survival": "69% (inactive)"}, {"smiles": "Cc1cn(C)c(CC(=O)Nc2cccc(Cl)c2C)c1C(=O)O", "survival": "124% (inactive)"}, {"smiles": "CCn1c(CSc2ncccn2)nnc1SCC(=O)N1CCc2ccccc21", "survival": "102% (inactive)"}, {"smiles": "O=S(=O)(c1ccccc1)c1nc(-c2ccc(F)cc2)oc1NCc1ccccc1", "survival": "84% (inactive)"}, {"smiles": "OCc1nc2ccccc2n1Cc1c(F)cccc1Cl", "survival": "98% (inactive)"}, {"smiles": "Oc1ccccc1-c1nc(/C=C/c2ccccc2Cl)nn1-c1ccccc1", "survival": "2% (active)"}, {"smiles": "CCC(Cc1ccccc1)NC(=O)c1csc2c1CCCCC2", "note": "(centres undefined)", "survival": "120% (inactive)"}, {"smiles": "CC(C)c1ccc(Nc2c(-c3ccco3)nc3ccccn23)cc1", "survival": "33% (inactive)"}, {"smiles": "Nc1nn(-c2ccccc2)nc1C(=O)OCc1ccc(Cl)cc1", "survival": "59% (inactive)"}, {"smiles": "CCOc1ccc(C(=O)NCc2ccc3c(c2)CCN3C(=O)c2ccccc2)cc1", "survival": "-4% (active)"}, {"smiles": "Cc1c2cnn(-c3ccccc3)c(=O)c2c(C)n1C(C)C(=O)Nc1ccccc1C(F)(F)F", "note": "(centres undefined)", "survival": "81% (inactive)"}, {"smiles": "CCOC(=O)c1cc(S(=O)(=O)Nc2ccc(OC(F)(F)F)cc2)[nH]n1", "survival": "87% (inactive)"}, {"smiles": "O=C(c1cccc(Cl)c1)N1CCC(c2nc3c(nnn3Cc3ccc(F)cc3F)c(=O)[nH]2)CC1", "survival": "9% (active)"}, {"smiles": "Cc1ccc2nsnc2c1S(=O)(=O)NC(C)(C)C", "survival": "96% (inactive)"}, {"smiles": "CCc1cccc(NC(=O)CSc2ncc3c(n2)-c2ccccc2N(Cc2ccccc2C)S3(=O)=O)c1", "survival": "0% (active)"}, {"smiles": "CCCn1c(N2CCN(CC(=O)Nc3ccc(Cl)cc3)CC2)nc2ccccc21", "survival": "118% (inactive)"}, {"smiles": "COc1ccc(N2CC(C(=O)NC3=NCCS3)CC2=O)cc1", "note": "(centres undefined)", "survival": "102% (inactive)"}, {"smiles": "CCC(=O)N1c2ccccc2C(C)(c2ccccc2)CC1(C)C", "note": "(centres undefined)", "survival": "-3% (active)"}, {"smiles": "Cn1c(=O)c2c(-c3ccccc3)n3c(c2n(C)c1=O)C(c1cccc([N+](=O)[O-])c1)Nc1ccccc1-3", "note": "(centres undefined)", "survival": "31% (inactive)"}, {"smiles": "Cc1ccc(C(=O)N2CCN(c3ccccc3)CC2)cc1", "survival": "112% (inactive)"}, {"smiles": "COc1ccccc1CNC(=O)CN1C(=O)c2cccnc2Oc2ccccc21", "survival": "64% (inactive)"}, {"smiles": "Oc1c(C(c2ccccc2Cl)N2CCOCC2)sc2nc(-c3ccco3)nn12", "note": "(centres undefined)", "survival": "-2% (active)"}, {"smiles": "COc1ccc(OC)c(S(=O)(=O)NCCc2csc3nc(-c4ccccc4)nn23)c1", "survival": "-3% (active)"}, {"smiles": "CCOc1cccc2cc(-c3cn4c(n3)sc3ccccc34)c(=O)oc12", "survival": "64% (inactive)"}, {"smiles": "O=C(NC1CCCCC1)c1cc(Nc2cccc(C(F)(F)F)c2)nc2ccccc12", "survival": "72% (inactive)"}, {"smiles": "COc1ccccc1CC(=O)Nc1ccc2nc(N3CCC(C)CC3)cc(C)c2c1", "survival": "71% (inactive)"}, {"smiles": "CCCC(=O)n1nc(-c2cccnc2)nc1NCc1ccc(OC)cc1", "survival": "86% (inactive)"}, {"smiles": "CCOC(=O)c1c(C)[nH]c(C)c1S(=O)(=O)N1CCC(C(=O)NCc2cccc(C)c2)CC1", "survival": "76% (inactive)"}, {"smiles": "Cc1ccc(-c2nc(CS(=O)CC(=O)N3CCN(c4ccccc4)CC3)c(C)o2)cc1", "note": "(centres undefined)", "survival": "88% (inactive)"}, {"smiles": "COc1ccc(-c2noc(CN(C(=O)c3ccc(C)cc3C)C(C)C)n2)cc1", "survival": "0% (active)"}, {"smiles": "Cc1nn(C)c(C)c1S(=O)(=O)N(CC(=O)NCCc1ccccc1)c1ccc(C(C)C)cc1", "survival": "86% (inactive)"}, {"smiles": "Cc1ccc(NC(=O)Nc2nnc(N3CCCCC3)s2)c(C)c1", "survival": "97% (inactive)"}, {"smiles": "CC1CCc2nc3ncn(Cc4ccccc4C#N)c(=O)c3cc2C1", "note": "(centres undefined)", "survival": "71% (inactive)"}, {"smiles": "Cc1ccc(-c2onc(C)c2C)cc1S(=O)(=O)NCc1ccco1", "survival": "112% (inactive)"}, {"smiles": "CCc1ccc(NS(=O)(=O)c2ccc3[nH]cc(C(=O)N(C)Cc4ccco4)c(=O)c3c2)cc1", "survival": "85% (inactive)"}, {"smiles": "CCOc1ccc(-n2c(=O)c3c(C)c(C)sc3n(Cc3ccccc3C)c2=O)cc1", "survival": "89% (inactive)"}, {"smiles": "O=C(c1cc2ccc3cccnc3c2[nH]1)N1CCN(c2ccc(Cl)cc2)CC1", "survival": "91% (inactive)"}, {"smiles": "Cc1nc(N2CCOCC2)c2c(C(=O)N3CCN(c4cccc(C(F)(F)F)c4)CC3)c(C)oc2n1", "survival": "79% (inactive)"}, {"smiles": "CCOc1ccc(NC(=O)CCSc2nc(-c3ccc4c(c3)OCO4)cc(C(F)(F)F)n2)cc1", "survival": "72% (inactive)"}, {"smiles": "Cc1cccc(-n2c(C)nc3cc(C(=O)NCCC4=CCCCC4)ccc32)c1", "survival": "73% (inactive)"}, {"smiles": "CCOC(=O)Cc1ccc(NC(=O)NCc2cccn2Cc2ccccc2)cc1", "survival": "-6% (active)"}, {"smiles": "Cc1cc(C(=O)c2cccs2)c(N)s1", "survival": "90% (inactive)"}, {"smiles": "Cc1ccc(NC(=O)CSc2nc3ccccc3n2CC(=O)N2CCC(C)CC2)cc1C", "survival": "-1% (active)"}, {"smiles": "CCOC(=O)c1c(Nc2cccc(C(=O)OC)c2)nnc(-c2ccccc2)c1-c1ccccc1", "survival": "19% (inactive)"}, {"smiles": "CNS(=O)(=O)c1cn(CC(=O)N2CCN(c3ccc(Cl)cc3)CC2)cc1S(=O)(=O)NC", "survival": "124% (inactive)"}, {"smiles": "Cc1ccc(NC(=O)CN2C(=O)CSc3ccc(S(=O)(=O)N4CCCC4)cc32)c(C)c1", "survival": "98% (inactive)"}, {"smiles": "CCOC(=O)c1sc(NC(=O)c2c(-c3ccccc3)c(-c3ccccc3)nn(C)c2=O)nc1C", "survival": "71% (inactive)"}, {"smiles": "Cc1cccc(C(=O)N2CCc3cc(CNC(=O)c4cc5ccccc5[nH]4)ccc32)c1", "survival": "72% (inactive)"}, {"smiles": "Cc1ccc(NC(=O)CSc2nc3n[nH]c(C)c3c(=N)n2-c2cccc(C)c2)cc1", "survival": "-6% (active)"}, {"smiles": "O=C(NCCc1csc2nc(-c3ccc(F)cc3)nn12)c1ccco1", "survival": "126% (inactive)"}, {"smiles": "Cc1ccc(CCNC(=O)Cn2c(-c3cccs3)cc3ccccc32)cc1", "survival": "119% (inactive)"}, {"smiles": "Cc1cccc(NC(=O)CN2C(=O)COc3ccc(S(=O)(=O)N4CCC(C)CC4)cc32)c1C", "survival": "101% (inactive)"}, {"smiles": "CCCNC(=O)Cn1c(=O)c2cccn2c2cccnc21", "survival": "89% (inactive)"}, {"smiles": "Cc1ccc(C)c(Nc2ncnc3c2cnn3-c2ccc(F)cc2)c1", "survival": "-3% (active)"}, {"smiles": "O=C(O)c1ccc(NCc2nc3ccccc3n2CCOc2ccccc2Cl)cc1", "survival": "88% (inactive)"}, {"smiles": "CCc1ccccc1NC(=O)CCNS(=O)(=O)c1ccc2c(c1)CCCC(=O)N2", "survival": "73% (inactive)"}, {"smiles": "Fc1ccc(Nc2c3c(nc4ccccc24)CCC3)cc1", "survival": "70% (inactive)"}, {"smiles": "Cn1nc(C(=O)N2CCN(c3cccc(Cl)c3)CC2)c2c1-c1ccccc1S(=O)(=O)C2", "survival": "46% (inactive)"}, {"smiles": "COc1ccc(-c2onc(C)c2C)cc1S(=O)(=O)N1CCc2ccccc21", "survival": "1% (active)"}, {"smiles": "COc1ccc(NC(=O)c2ccco2)cc1NC(=O)c1cc(Cl)ccc1OC", "survival": "65% (inactive)"}, {"smiles": "CCC(=O)N1c2ccc(S(=O)(=O)CCC(=O)NCc3ccccc3OC)cc2CC1C", "note": "(centres undefined)", "survival": "87% (inactive)"}, {"smiles": "O=C(CNc1ccccc1Cl)N/N=C1\\CCCc2ccccc21", "survival": "105% (inactive)"}, {"smiles": "Cc1ccc(CNC(=O)c2c[nH]n3c(=O)c(Cc4ccc(F)cc4Cl)c(C)nc23)cc1", "survival": "-15% (active)"}, {"smiles": "O=C(c1ccc2c(c1)N(Cc1ccccc1F)C(=O)c1ccccc1S2=O)N1CCCCC1", "note": "(centres undefined)", "survival": "89% (inactive)"}, {"smiles": "CC1=C(c2ccc(C)c(C)c2)S(=O)(=O)N=C1N1CCC(C(=O)N2CCCCC2)CC1", "survival": "129% (inactive)"}, {"smiles": "CC1CCN(C(=O)CSc2n[nH]c(-c3ccc(F)cc3)n2)CC1", "survival": "76% (inactive)"}, {"smiles": "CN(Cc1ccccc1)c1ccc(-c2nc(-c3ccccn3)no2)cc1[N+](=O)[O-]", "survival": "67% (inactive)"}, {"smiles": "O=C(CCn1cnc2onc(-c3ccc(F)cc3)c2c1=O)N1CCN(c2ccccc2F)CC1", "survival": "-6% (active)"}, {"smiles": "CCCCOC(=O)c1ccc(Nc2ncnc3c2cnn3-c2cccc(C)c2)cc1", "survival": "88% (inactive)"}, {"smiles": "COC(=O)c1sc(-c2ccccc2)cc1NC(=O)Nc1ccc(F)cc1", "survival": "13% (active)"}, {"smiles": "Cc1ccsc1CN(Cc1ccco1)C(=O)c1ccc(Cl)cc1", "survival": "65% (inactive)"}, {"smiles": "NCC(O)CN1CCN(Cc2ccccc2)CC1", "note": "(centres undefined)", "survival": "105% (inactive)"}, {"smiles": "Cc1ccccc1-c1nc(CS(=O)(=O)CC(=O)NCCCc2ccccc2)c(C)o1", "survival": "138% (inactive)"}, {"smiles": "CCOC(=O)C1CCN(c2c(C(=O)c3ccc(OCC)cc3)cnc3ccc(OC)cc23)CC1", "survival": "0% (active)"}, {"smiles": "CCOC(=O)CNC(=O)CC(c1cc(OC)c(OC)c(OC)c1)N1Cc2ccccc2C1=O", "note": "(centres undefined)", "survival": "60% (inactive)"}, {"smiles": "CCC(C)n1c(SCC(=O)Nc2ccccc2C(=O)OC)nc2ccsc2c1=O", "note": "(centres undefined)", "survival": "-1% (active)"}, {"smiles": "COc1ccc(N2CCN(CCCNC(=O)c3cnn(-c4ccc(F)cc4)c3-n3cccc3)CC2)cc1", "survival": "77% (inactive)"}, {"smiles": "CCOCCCn1c(SCC(=O)NCCCOC)nc2c(sc3ccccc32)c1=O", "survival": "134% (inactive)"}, {"smiles": "Cc1oc2ncnc(N3CCOCC3)c2c1C(=O)NCCc1ccccc1", "survival": "85% (inactive)"}, {"smiles": "COC(=O)c1ccc(Cn2c(SCC(=O)Nc3ccc(F)cc3)nc3ccccc32)cc1", "survival": "55% (inactive)"}, {"smiles": "Cc1ccc(N2CCN(Cc3nnc(-c4ccccc4F)o3)CC2)c(C)c1", "survival": "15% (active)"}, {"smiles": "CCCCNC(=O)c1nn(-c2ccc(C)cc2)c(=O)n(C)c1=O", "survival": "68% (inactive)"}, {"smiles": "Cc1cccc(NCc2nc3ccccc3n2CCOc2ccccc2C)c1", "survival": "-18% (active)"}]}]}
